Reference: article PMC4552634, “A New Set of Chemical Starting Points with Plasmodium falciparum Transmission-Blocking Potential for Antimalarial Drug Discovery” (PLoS ONE, 2015)
The whole screen tested about 13,000 compounds, of which about 3,200 (25%) showed an effect of 50% or more. This is one part of the list.

System: P. falciparum stage V gametocytes
Set-up: BacTiter-Glo ATP luminescence viability of purified stage V gametocytes in 384-well plates, per cent inhibition versus DMSO
Settings: 48 h, 5 µM; inhibitor

Compound	% Inhibition [%]
OC1(c2ccc(Br)cc2)CCN(C2CCN(Cc3ccccc3)CC2)CC1 [TCMDC-124137]	40.29
O=C(/C=C/c1ccc(Cl)c(Cl)c1)NCCCCCN1CCN(C(=O)Nc2cccc(F)c2)CC1 [TCMDC-135731]	4.224
COc1ccc(-c2csc3ncnc(Cl)c23)cc1 [TCMDC-123805]	65.98
O=C(NCCCN1CCOCC1)c1csc(Nc2ccc(Cl)c(Cl)c2)n1 [TCMDC-123719]	-63.94
COc1ccc(NC(=O)c2ccc(Br)c(C)c2)cc1N1CCN(Cc2ccccc2)CC1 [TCMDC-139031]	-19.8
COc1ccc(OC)c(Cc2cnc3nc(N)[nH]c(=O)c3c2C)c1 [TCMDC-138103]	16.49
O=C(Cc1ccc(Nc2nccc(Nc3cccc4[nH]ncc34)n2)cc1)Nc1ccc(C(F)(F)F)cc1 [TCMDC-136243]	0.831
O=C(Nc1cccnc1)c1cc(-c2cccnc2)nc2ccc(Cl)cc12 [TCMDC-124361]	-11.56
Cc1ccc(CNC(=O)[C@H](CC(C)C)Nc2cc(C)nc(Nc3ccccc3)n2)cc1 [TCMDC-134740]	5.216
O=C(NCc1cccc2ccccc12)C1CCCN(C(=O)c2ccc(O)c(-c3ccc(Cl)c(Cl)c3)c2)C1 (stereo not drawn) [TCMDC-140894]	15.24
CCCN(Cc1nnc(-c2cccs2)o1)C(=O)CSc1nnnn1-c1ccc(C)c(C)c1 [TCMDC-125240]	7.835
CC1(C)N=C(N)N=C(N)N1OCCc1ccc2ccccc2c1 [TCMDC-131755]	-0.2663
CCCCCCN1CCC(NCc2ccc(C(F)(F)F)cc2)CC1 [TCMDC-141669]	-50.38
O=C(/C=C/c1ccc(Cl)c(Cl)c1)NCCCCCN1CCC(CCNC(=O)/C=C/c2ccccc2F)CC1 [TCMDC-140006]	-17.66
NC(N)=Nc1nc(-c2cccc(NC(=O)NCCc3c[nH]c4ccc(OCc5ccccc5)cc34)c2)cs1 [TCMDC-139557]	-16.48
Cc1nnc2c(NC(=O)NC3CCCC3)cc3cc(-c4ccc(CN(C)C)cc4)ccc3n12 [TCMDC-136487]	88.82
COc1ccc2c(NN=Cc3cccc(C)n3)ccnc2c1 [TCMDC-142031]	-34.06
Cc1ccccc1N1CCN(c2ncc(C(=O)NC3CC3)cc2Cl)CC1 [TCMDC-134602]	6.226
O=C(NC(CCCN1CCC2(CC1)OCc1ccccc12)c1ccc(Cl)c(Cl)c1)c1cc(C(F)(F)F)cc(C(F)(F)F)c1 (stereo not drawn) [TCMDC-141897]	69.2
Cc1ccc(-n2nc(C)c3c2NC(=O)CSC3c2ccsc2)cc1 (stereo not drawn) [TCMDC-124763]	18.54
COc1ccc(Nc2nccc(-c3ccc4c(-c5ccsc5)cnc(N)c4c3)n2)cc1 [TCMDC-135552]	9.815
O=[N+]([O-])c1ccc(Nc2nc(NCc3ccccc3)nc(N/N=C/c3ccccc3[N+](=O)[O-])n2)cc1 [TCMDC-124208]	9.563
C=CCn1ccc2c3c(N)nc(N)nc3ccc21 [TCMDC-137995]	79.96

Compound	% Inhibition [%]
CCNC(=O)N1CCc2ccc(Oc3nc(NCc4ccccc4OC)ncc3C)cc2CC1 [TCMDC-133414]	17.56
COc1ccccc1NC(=O)NC1CCN(CCCCCNC(=O)/C=C/c2ccc(Cl)c(Cl)c2)CC1 [TCMDC-139385]	-13.68
COc1ccc(NC(=O)c2cc(NC(=O)C3(N)CC3)c(=O)n(Cc3ccc(C(N)=O)cc3)c2)cc1 [TCMDC-136554]	19.66
CCOc1ccc(C=CC(=O)Nc2ccc3nc(N4CCOCC4)cc(C)c3c2)cc1OC [TCMDC-124420]	-58.06
CN(C)CCNC(=O)NC1CN(c2ncnc3cc(-c4ccccc4)sc23)C1 [TCMDC-134388]	-2.865
CCOC(=O)c1c(NC(=O)c2ccccc2)sc2c(O)c(CNC3CCCCC3)ccc12 [TCMDC-124070]	25.8
Cc1ccc2c(Cl)c(C(=O)N3CCCc4ccccc43)sc2c1 [TCMDC-125658]	1.703
CN1CCCN(Cc2cccc(-c3ccc(NC(=O)c4cccc(Cl)c4)cc3)c2)CC1 [TCMDC-132664]	44.2
Nc1nc(N)c2c(Cc3ccccc3)cccc2n1 [TCMDC-137764]	-5.935
Cc1c(Cl)cccc1S(=O)(=O)N1CCCCC(c2ccc(C(F)(F)F)cc2)=N1 [TCMDC-134534]	-14.43
COc1cccc(NC(=O)c2cc(Br)cc(N3CCN(c4ccncc4)CC3)c2)c1 [TCMDC-135146]	1.077
CC(CNC(=N)c1cccc(C(=N)NCC(C)Oc2cccc(C3CCCCC3)c2)n1)Oc1cccc(C2CCCCC2)c1.Cl (stereo not drawn) [TCMDC-137455]	116.2
CC(C)c1ccc(CN2CCC(CNC(=O)c3cc(-c4ccccc4F)cs3)C2)cc1 (stereo not drawn) [TCMDC-134436]	107.7
CC(C)COc1ccc(Cl)cc1Cc1ccc(-c2nc3ccc(CCN4CCCC4)cc3[nH]2)o1 [TCMDC-136890]	21.95
COc1c(C2CCN(CCCCNC(=O)c3ccc(-c4ccc(Cl)cc4)cn3)CC2)ccc2c1CCCC2 [TCMDC-134687]	70.09
CCCCCCCNCCNc1cc(C)nc2ccccc12 [TCMDC-137556]	91.75
COc1ccc(-c2ccc(NC(=O)c3cccc(Cl)c3)c(F)c2)cc1CNC(C)C [TCMDC-132766]	31.53
O=c1cc(NCCC(CNCc2ccc(Br)o2)NCc2cc(Br)cc(Br)c2)[nH]c2ccccc12 (stereo not drawn) [TCMDC-140348]	17.71
COCCNCc1cccc(-c2ccc(CN(C(=O)Nc3ccccc3)C3CCN(Cc4ccccc4)CC3)cc2)c1 [TCMDC-140599]	105.4
CN(C)CCN(C)Cc1ccc(-c2ccc(NC(=O)c3ccc(Cl)cc3)cc2)cc1 [TCMDC-132587]	-35.6
Cc1cccc2[nH]c(-c3ccc(-c4cccc(CNCCN(C)C)c4)cc3)nc12 [TCMDC-132682]	17.36
CN1CCN(c2cc(NC(=O)Nc3cccc(Cl)c3Cl)ccc2Cl)CC1 [TCMDC-139114]	-11.69
Cc1nnc(NC(=O)c2cn(-c3ccccc3)nc2-c2ccccc2C)o1 [TCMDC-125040]	22.18

Compound	% Inhibition [%]
CCN1CCC(N(Cc2ccc(-c3ccc(Cl)cc3)cc2)C(=O)Cn2c(CCc3cccc(F)c3F)cc(=O)c3ccccc32)CC1 [TCMDC-141358]	109.7
Nc1nc(N)c2c(ccc3nn(Cc4ccccc4)cc32)n1 [TCMDC-137757]	-1.825
Cc1cc(NC(=O)NCCN2CCC(NS(=O)(=O)c3cccc(Br)c3)C2)c2ccccc2n1 (stereo not drawn) [TCMDC-136138]	15.89
COc1ccc2nccc([C@@H](O)CN3CCC(NCc4cc5oc(=O)[nH]c5cc4F)CC3)c2c1 [TCMDC-141140]	3.08
COc1ccc(NC(=O)[C@H](CC(C)C)Nc2cc(C)nc(NCC3CCCCC3)n2)cc1 [TCMDC-134917]	-43.94
COc1cccc(CNC(=O)c2cccc(-c3cccc(CN4CCC(N5CCCC5)CC4)c3)n2)c1 [TCMDC-134417]	25.8
Cc1noc(C)c1-c1cccc(CNCc2cccc(-c3ccc(-c4nc5cc(C(F)(F)F)ccc5[nH]4)s3)c2)c1.O=C(O)C(F)(F)F [TCMDC-133055]	0.7472
Cc1cccc(Cl)c1S(=O)(=O)N1CCCCC(c2ccc(C(F)(F)F)cc2)=N1 [TCMDC-134535]	25.02
COc1cccc(-c2cc(C(=O)Nc3ccc4nc(-c5ccccc5)[nH]c4c3)[nH]n2)c1 [TCMDC-134319]	8.642
CC1CCc2c(C(=O)N3CCc4ccccc4C3)csc2C1 (stereo not drawn) [TCMDC-123624]	13.04
O=C(NCC1CCN(Cc2cccc(C(F)(F)F)c2)C1)c1cc(-c2cccc(F)c2)cs1 (stereo not drawn) [TCMDC-134484]	54.37
O=C(NC1CCCC1)c1cc2c(=O)n3ccccc3nc2nc1NCCc1ccccc1 [TCMDC-125350]	42.55
O=C(Nc1ccc(N2CCN(Cc3c[nH]c4cc(F)ccc34)CC2)cc1)c1ccccc1-c1ccc(C(F)(F)F)cc1 [TCMDC-138521]	1.427
CS(=O)(=O)c1cccc(-c2cnc3[nH]cc(-c4ccc(C(=O)O)cc4)c3c2)c1 [TCMDC-136271]	0.4612
CC(C)[C@H](NC(=O)c1ccc(O)c(-c2ccc(Cl)c(Cl)c2)c1)C(=O)NC1CCCCCC1 [TCMDC-140844]	10.04
CCc1c(C)nc(-n2nc(C)cc2NC(=O)c2ccc(OC)cc2OC)[nH]c1=O [TCMDC-124937]	1.355
O=C(NC1CCC(CN2CCC(c3c[nH]c4ccccc34)CC2)CC1)c1ccc(-c2ccccc2[N+](=O)[O-])o1 (stereo not drawn) [TCMDC-140295]	-19.57
CN(C)c1ccc(-c2csc(C(=O)NC3CCCCN(CCC(C)(C)C)C3)c2)cc1 (stereo not drawn) [TCMDC-134487]	-62.75
O=C(/C=C/c1ccc(Br)cc1)NCCCCCN1CCC(c2c[nH]c3ccccc23)CC1 [TCMDC-139199]	51.21
Cc1ccc(Cl)cc1N1CCN(CCCNC(=O)C2CCN(c3nc4ccccc4[nH]3)CC2)CC1 [TCMDC-124405]	57.08
CC(C)(C)c1ccc(CN2CCC(CNC(=O)c3cc(-c4ccccc4Cl)cs3)C2)cc1 (stereo not drawn) [TCMDC-134445]	95.91
N#CN1CC[C@@H](OC(=O)N[C@@H]2C[C@H]2c2ccccc2)C1 [TCMDC-133724]	29.13
CCOC(=O)c1[nH]c(-c2ccc(-c3ccccc3)cc2)nc1N [TCMDC-131797]	-4.943
